# Test results taken from the supplement of paper PMC3334620.
# Over roughly 33,000 sequences, “E-score (-0.5 to 0.5)” has its median near -0.015; the highest 2% begin near 0.3. Shown is part of a subset that was picked to be rich in the highest values.
# Molecular target: T1, Abf1 (UniProt P14164)
# T1 sequence: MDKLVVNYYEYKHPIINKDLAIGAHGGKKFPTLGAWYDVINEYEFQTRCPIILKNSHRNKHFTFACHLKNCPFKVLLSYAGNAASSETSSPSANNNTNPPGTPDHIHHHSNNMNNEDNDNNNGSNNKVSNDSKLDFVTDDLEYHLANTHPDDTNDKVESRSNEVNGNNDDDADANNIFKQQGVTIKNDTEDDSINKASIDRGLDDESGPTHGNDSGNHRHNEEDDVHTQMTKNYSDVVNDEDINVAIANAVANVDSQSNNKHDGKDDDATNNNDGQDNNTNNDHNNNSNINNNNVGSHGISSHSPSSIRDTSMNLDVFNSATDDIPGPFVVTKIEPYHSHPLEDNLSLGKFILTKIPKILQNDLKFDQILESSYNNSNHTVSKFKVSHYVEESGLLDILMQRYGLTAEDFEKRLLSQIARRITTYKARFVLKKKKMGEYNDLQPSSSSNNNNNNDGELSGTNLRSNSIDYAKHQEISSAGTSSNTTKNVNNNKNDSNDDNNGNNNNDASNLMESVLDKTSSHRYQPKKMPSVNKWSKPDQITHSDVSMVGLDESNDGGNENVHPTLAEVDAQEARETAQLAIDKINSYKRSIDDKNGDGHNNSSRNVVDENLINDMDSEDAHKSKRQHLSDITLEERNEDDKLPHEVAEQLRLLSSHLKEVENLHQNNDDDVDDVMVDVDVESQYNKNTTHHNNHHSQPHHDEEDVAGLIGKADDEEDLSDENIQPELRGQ
# Assay: PBM E-score (8-mer binding enrichment) (E-score (-0.5 to 0.5)); higher = stronger / more preferred TF binding
# Conditions: protein concentration: 200 nM; construct: GST-full length
# Protocol: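 Universal 'all 10-mer' protein binding microarrays (Agilent AMADID 015681) probed with GST-tagged S. cerevisiae TFs (full-length or DBD) made by in vitro transcription/translation (PURExpress), about 100-200 nM. Bound TF was detected with fluorescent anti-GST. Each ungapped 8-mer (which stands for itself and its reverse complement) is scored by the PBM enrichment score (E-score), a modified Wilcoxon-Mann-Whitney statistic from -0.5 to +0.5, computed with the Universal PBM Analysis Suite. Scale: above 0.35 generally sequence-specific binding.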
row,Sequence,PBM E-score
1,CACAAAAA,0.0732
2,ACACTCGA,-0.0221
3,GTAAAGAA,0.113
4,GTCATTTA,0.313
5,CATCATGC,0.128
6,GATCCTCA,0.019
7,AATTAATT,0.00666
8,AAATTCGT,0.328
9,ACCTTTTG,-0.00807
10,GGTACGAA,0.339
11,AGTGAAGG,-0.145
12,AAATGACA,0.358
13,GTAGGGTA,0.0591
14,AAGGGACC,0.0128
15,AGTGACAA,0.439
16,AATGTCAC,0.416
17,ATATATCA,0.311
18,GATCGACC,-0.0655
19,CGGCCCGC,-0.121
20,ATGATCCA,0.0885
21,CGACACGC,0.0501
22,CTGGCGGA,-0.122

row,Sequence,PBM E-score
1,AGCACCAC,-0.214
2,GGAGACTA,-0.107
3,AAGGTCGC,0.0476
4,CGTAATAC,0.303
5,GCATGTCA,0.225
6,CCCTTAGG,-0.0737
7,ATTTTACC,0.11
8,AGTACGGC,0.224
9,CTCACTTC,-0.0359
10,ATGTCACA,0.282
11,ATAAACCA,0.0453
12,AGTGATGA,0.366
13,ATTCGTCA,0.164
14,AATTGTCC,-0.0973
15,AGGTATAG,-0.1
16,TAACGATA,0.36
17,GGATAATA,0.173
18,CGCTGCCG,-0.0244
19,ACGATAAG,0.243
20,GACATCAC,0.352
21,AATGCTCC,-0.223
22,CATGTCAG,0.0449

row,Sequence,PBM E-score
1,ACCGTTGC,0.0812
2,AGATAAGA,0.194
3,AGTGACTA,0.324
4,CTGTGATC,0.0861
5,GTGTACTA,0.165
6,AGTACGAG,0.00494
7,ATAATCAC,0.331
8,AATTTCGA,0.00012
9,AAATGACC,0.215
10,GCATATCA,0.319
11,GCGACCAC,0.134
12,ATACGGCG,0.384
13,GTTTTCTA,-0.0572
14,ATGCATAC,0.0289
15,CGTATATA,0.357
16,TCATTCGA,0.129
17,GATGACAC,0.337
18,ACGTACGC,0.114
19,CACTAGCC,0.144
20,TCGTATCA,0.331
21,GAGAAGGA,-0.18
22,CATATCAG,0.0515

row,Sequence,PBM E-score
1,GAAACCGC,-0.15
2,GGATCACC,0.247
3,CCGCCATC,-0.26
4,CGATATCA,0.363
5,CATTTGAG,0.0534
6,CTCACTTA,0.14
7,AATTGAAG,-0.0559
8,CATCGTAA,0.106
9,ACCACCTA,-0.168
10,AGACCCCG,-0.0859
11,CTGACTCC,-0.131
12,AATCATAT,0.191
13,ACGGGCGA,-0.00147
14,GTATAGGA,0.0694
15,AATGACTA,0.222
16,ATAAATTG,0.115
17,CTGACGAC,0.228
18,ATCTACGA,0.233
19,GAATGAAA,-0.0868
20,CTCGGGAA,0.0853
21,GGTACGAC,0.185
22,GCACTATA,0.017
